Screens: PubChem BioAssay, Sanford-Burnham Center for Chemical Genomics
CD11b adhes inh: inhibitors of human CD11b/CD18 binding to fibrinogen; P05107+P11215; K562 CD11b/CD18 adhesion to fibrinogen, ATPlite luminescence; Mn2+ added to activate the integrin; inhibition, % at 10 µM; 93,000 compounds, 0.54% hits; AID 1497;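 active = primary inhibition of 50% or more at 10 µM, then 40% or more on retest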
CD11b adhes enh: enhancers of human CD11b/CD18 binding to fibrinogen | activation, % at 10 µM | 93,000 compounds, 0.07% hits | P05107+P11215 | K562 CD11b/CD18 adhesion to fibrinogen, ATPlite luminescence;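 active = 10 µM primary screen giving 50% or more activity, confirmed by 40% or more on retest at that dose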
HePTP inhibitor: blocks human HePTP tyrosine phosphatase; P35236; recombinant HePTP phosphatase activity, OD absorbance; inhibition, % at 20 µM; 110,000 compounds, 0.64% hits; AID 521; in the data active = inhibition above about 50%; inconclusive = no clear call, values can overlap the other calls
Target sequence (P35236 whole entry, looked up): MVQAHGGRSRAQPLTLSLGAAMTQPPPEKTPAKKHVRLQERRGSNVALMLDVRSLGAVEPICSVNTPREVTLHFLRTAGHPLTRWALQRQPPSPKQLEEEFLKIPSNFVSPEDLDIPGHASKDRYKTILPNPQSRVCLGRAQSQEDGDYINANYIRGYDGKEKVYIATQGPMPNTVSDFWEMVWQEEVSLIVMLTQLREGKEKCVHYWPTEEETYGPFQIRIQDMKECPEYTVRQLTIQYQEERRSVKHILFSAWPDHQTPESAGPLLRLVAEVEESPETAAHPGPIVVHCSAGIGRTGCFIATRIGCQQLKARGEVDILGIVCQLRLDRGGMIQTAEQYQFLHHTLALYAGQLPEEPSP
PLAP act: activates human placental alkaline phosphatase; 96,000 compounds, 1.2% hits; purified PLAP enzyme, luminescent substrate read-out; stronger effect = higher value; activation fold at 20 µM; P05187; in the data active = activation fold above about 2
A number is an active result; . = inactive; ? = inconclusive; / = no result shown. An excerpt weighted towards active compounds, which were near 1.5% of everything screened.

SMILES	CD11b adhes inh	CD11b adhes enh	HePTP inhibitor	PLAP act
O=C1NC(=S)NC(=O)C1CCCC=C(Cl)Cl	/	/	.	/
O=C1NC(=S)N(c2cccc(Br)c2)C(=O)/C1=C/c1ccco1	/	/	102	/
COC(=O)c1ccc(-c2ccc(C=C3C(=O)NC(=S)NC3=O)o2)cc1	/	/	.	/
Cn1nc(-c2ccc(OCC(=O)N3CCN(Cc4ccccc4)CC3)cc2)c2ccccc2c1=O	71	.	/	.
CC(C)(C)OC(=O)c1c(N)n(Cc2ccco2)c2nc3ccccc3nc12	.	.	/	2.1
CCOc1cc(C)cc2oc(=O)c3c(c12)CCC3	/	/	104	/
Cn1cccc1/C=C1/C(=O)NC(=S)N(c2ccc(Cl)cc2)C1=O	/	/	100	/
Cc1ccc(N2C(=O)NC(=O)/C(=C\c3ccccc3OCc3ccc(C(=O)O)cc3)C2=O)cc1	/	/	.	/
CCOc1ccc(N2C(=O)/C(=C/c3ccco3)C(=O)NC2=S)cc1	/	/	102	/
COc1ccc(CN2CCN(Cc3ccc(SC)cc3)CC2)cc1	/	/	72	/
CCN(CC)CCNCC(=O)Nc1ccc(Cl)cc1C(=O)c1ccccc1	.	.	/	2.6
CN1CCN(C(=O)COc2ccc(-c3nc4ccccc4s3)cc2)CC1	93	.	.	.
CCOc1ccc(CNCCc2ccc(Cl)cc2)cc1	/	/	.	/
CCn1cc(C=C2C(=O)NC(=S)NC2=O)c2ccccc21	/	/	.	/
CC12CCC(O)CC1CCC1C2CCC2(C)C1CCC2(C)O (configuration not stated)	/	/	.	/
CN1C(=O)NC(=O)/C(=C\c2ccc([N+](=O)[O-])o2)C1=O	/	/	97	/
O=C1C(=Cc2ccc(-c3ccccc3[N+](=O)[O-])o2)C(=O)N(c2ccccc2)C(=S)N1c1ccccc1	/	/	.	/
CCCCn1c(=O)c(C(=O)Nc2ccc(I)cc2)c(O)c2ccccc21	/	/	.	/
Nc1c(C(=O)NCCc2ccccc2)c2nc3ccccc3nc2n1CCN1CCOCC1	.	.	.	.
O=C1NC(=S)NC(=O)C1=Cc1ccc(-c2ccc(S(=O)(=O)Nc3nccs3)cc2)o1	/	/	100	/
Cn1c(O)c(/C=C2/C=CC=N2)c(=O)n(-c2ccccc2)c1=S	/	/	101	/
CC(C)c1ccc(N2C(=O)NC(=O)/C(=C/c3ccco3)C2=O)cc1	/	/	.	/
O=C1NC(=S)N(c2cccc(Cl)c2)C(=O)/C1=C/c1ccc(Cl)cc1	/	/	.	/
Cn1ncnc2c(=O)n(C)c(=O)nc1-2	71	.	?	.
Cc1cc(OCC(N)=O)c2c3c(c(=O)oc2c1)CCC3	/	/	.	/
SMILES	CD11b adhes inh	CD11b adhes enh	HePTP inhibitor	PLAP act
CC(C)NS(=O)(=O)c1ccc(OCC(=O)N2CCN(C)CC2)cc1	.	.	.	.
O=C(COc1ccccc1)N1CCN(Cc2ccccc2)CC1	/	/	.	/
COc1cccc(/C=C2/C(=O)NC(=O)N(c3cccc(C)c3)C2=O)c1O	/	/	.	/
CCCCn1c(N)c(C(=O)NCCN2CCOCC2)c2nc3ccccc3nc21	.	.	.	2.3
CCOc1ccc(N2C(=O)NC(=O)/C(=C\c3ccc(C)o3)C2=O)cc1	/	/	.	/
CCCCCCOC(=O)C1CN1C(Cc1ccccc1)C(=O)OC (configuration not stated)	/	/	.	/
CC(C)CCNC(=O)c1c(N)n(CC2CCCO2)c2nc3ccccc3nc12 (configuration not stated)	.	.	.	2.1
CCC(C)NC(=O)c1c(N)n(CC2CCCO2)c2nc3ccccc3nc12 (configuration not stated)	.	.	.	2
CCC(C)NC(=O)c1c(N)n(CCCOC)c2nc3ccccc3nc12 (configuration not stated)	.	.	.	2
